Results as given in PubChem BioAssay (NCATS).
Records with an inconclusive call do not appear. Activity calls are given as the source filed them. Unless noted, calls follow the shape of the dose curve; as a rule, active = well fitted curve in either direction with a large enough effect (not every such curve was filed as active); inconclusive = small, poorly fitted or top-dose-only effect, or another doubt; inactive = flat fitted curve, though single readings scatter.

What was measured:
[1] = target: Lysosomal acid glucosylceramidase (Homo sapiens) (UniProt P04062); assay: Glucocerebrosidase-p2 (AID 348; in the data active = potency below about 10 µM; also: potency is read from the fitted curve at half-maximal effect); conditions: purified GBA, blue fluorogenic substrate, 40 min
Procedure, shortened: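 Normal human glucocerebrosidase (0.2 nM) with blue fluorogenic substrate (80 uM final) in citrate/phosphate pH 5.9 with 10mM sodium taurocholate, 0.01% tween-20; 40 min RT, NaOH/glycine stop; fluorescence Ex 365/Em 440; AC50 from a titration from 0.6 nM upwards.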

[2] = AP1 Signaling Pathway (AID 357); conditions: ME-180 AP-1-bla reporter, EGF-induced, beta-lactamase ratio, 5 h; at 7.69 µM (top of the series) unless noted;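 also: ME-180 reporter cells stimulated with EGF at its EC50 level; % is scaled to controls: 0 for no effect and ±100 for the full control effect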
Procedure, shortened: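 In this screen, ME-180 cells in Opti-MEM with 0.5% dialyzed FBS received EC50 EGF and compound titrations for 5 h. AP-1 reporter beta-lactamase was detected via CCF4 ratio, giving AC50 for positive and negative modulators.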

[3] = NFAT Signaling Pathway (AID 444); conditions: Jurkat NFAT-bla M1, carbachol, beta-lactamase ratio, 5 h; at 7.69 µM (top of the series) unless noted;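 also: carbachol stimulus at about its EC50 of 1 µM final; % is scaled to controls: 0 for no effect and ±100 for the full control effect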
Procedure, shortened: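 Read-out: CCF4 FRET ratio (460 nm/530 nm) after 1 h RT dye loading, used for %activity and AC50 from titration series. Cells: Jurkat NFAT-β-lactamase/M1 line, treated with compound plus 1 uM carbachol for 5 h, 37 °C.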

[4] = Stat Signaling Pathway (AID 446); conditions: ME-180 SIE beta-lactamase reporter, IL-6 stimulated, 5 h; at 7.69 µM (top of the series) unless noted;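 also: ME-180 cervical cancer cells given 40 pM IL-6 alongside compound; SIE-controlled beta-lactamase reporter measured as 460/530 nm FRET emission ratio; % is scaled to controls: 0 for no effect and ±100 for the full control effect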
Procedure, shortened: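 FRET read-out (405 nm excitation, 460/530 nm emission) of a beta-lactamase reporter under a STAT-inducible element in ME-180 cervical carcinoma cells. Cells with compound receive 40 pM IL-6 for 5 h. Values are normalised to AC90 stimulation and AC90 JAK-inhibitor controls.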

[5] = target: Glucocorticoid receptor (Homo sapiens) (UniProt P04150); assay: GR-GFP Redistribution (AID 450;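 active = compounds whose dose series gives a full or clear partial fitted curve of increased nuclear translocation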; also: potency is read from the fitted curve at half-maximal effect); conditions: U2OS GR-GFP nuclear translocation, laser cytometry, 2 h
[6] = target: Glucocorticoid receptor (Homo sapiens) (UniProt P04150); assay: GR-EFC Redistribution (AID 451; calls by dose curve; also: potency is read from the fitted curve at half-maximal effect); conditions: CHO-K1 GR-EFC translocation, beta-gal luminescence, 2 h
Procedure, shortened: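 Translocation of GR-ED fusion to nuclear EA restores b-gal, read by luminescence after 1 h room-temperature detection. Engineered CHO-K1 biosensor cells, 1,000/well, exposed 2 h at 37 C to titrations up to 46 uM final.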

[7] = target: Mitogen-activated protein kinase 10 (Mus musculus) (UniProt Q61831); assay: JNK3 AlphaScreen Assay (AID 530); conditions: JNK3 lysate, c-Jun phosphorylation; series mostly up to 11.4 µM;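 also: kinase came from lysate of stimulated human HepG2 cells; signal reports phosphorylation of biotinylated GST-cJun 1-79 at Ser73 with 10 µM ATP; % is scaled to controls: 0 for no effect and ±100 for the full control effect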
Procedure, shortened: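 Kinase buffer: 20 mM Tris-HCl pH 7.6, 10 mM MgCl2, 1 mM DTT, 0.1 mM Na3VO4, 0.01% Tween-20; ATP 10 uM. Substrate biotin-GST-cJun(1-79), enzyme from activated HepG2 lysates. Detection by Ser73 phospho-antibody AlphaScreen.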

[8] = target: 3',5'-cyclic-AMP phosphodiesterase 4B (Homo sapiens) (UniProt Q07343); assay: qHTS Assay for Inhibitors of PDE-IV (AID 607; active = well fitted activation curve with a large enough effect in the main read-out, with a control signal flat, not every such curve was filed as active; also: % of control where 0% means no effect); conditions: HEK293 ACTOne CNG channel cells, membrane potential fluorescence; series mostly up to 22.9 µM
Procedure, shortened: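 Cell-based read-out of cAMP via a modified cyclic nucleotide-gated channel and membrane potential dye (535/590 nm) in HEK293 cells expressing PDE4 endogenously. Compounds tested up to 22.9 uM final; 100 uM RO 20-1724 reference.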

[9] = target: ATP-dependent 6-phosphofructokinase (Trypanosoma brucei brucei) (UniProt O15648); assay: qHTS Assay to Find Inhibitors of T. brucei phosphofructokinase: hit validation (AID 492961; active = well fitted curve in the direction sought with a large enough effect; an effect the other way counts as inactive or inconclusive); conditions: T. brucei PFK, ADP-Glo luminescence; series mostly up to 51.4 µM
Procedure, shortened: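 In this biochemical qHTS validation, titrated compounds were tested against 1.25 nM PFK with 0.1 mM ATP and 0.5 mM F6P. Percent activity came from controls lacking or containing enzyme.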

[10] = qHTS profiling for inhibitors of Plasmodium falciparum proliferation (AID 504749; active = well fitted curve in the direction sought with a large enough effect; an effect the other way counts as inactive or inconclusive; also: potency is read from the fitted curve at half-maximal effect; nearly all actives have a fitted effect of over 60% in size); conditions: P. falciparum in erythrocytes, SYBR Green DNA, 72 h
Procedure, shortened: (§1)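 In a 72 h erythrocytic culture (37 C, humidified, 5% CO2) at 2.5% hematocrit and 0.3% starting parasitemia, compounds were tested; SYBR Green I in detergent lysis buffer stained parasite DNA overnight.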

AS120 = assay: as above; conditions: P. falciparum in erythrocytes, SYBR Green DNA, 72 h; series mostly up to 28.7 µM
Procedure, shortened: as §1

ATS189 = assay: as above; conditions: P. falciparum in erythrocytes, SYBR Green DNA, 72 h; series mostly up to 28.7 µM
Procedure, shortened: as §1

W2 = assay: as above; conditions: P. falciparum in erythrocytes, SYBR Green DNA, 72 h; series mostly up to 28.7 µM
Procedure, shortened: as §1

[11] = target: Cytochrome P450 1A2 (Homo sapiens) (UniProt P05177); assay: p450-cyp1a2 (AID 410; calls by dose curve; also: potency is read from the fitted curve at half-maximal effect); conditions: recombinant CYP1A2, luciferin-ME demethylation, luminescence; series mostly up to 11.4 µM
Procedure, shortened: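 20nM CYP1A2, 100uM Luciferin-ME (=Km), 100mM KPO4; cpd 10 min RT; +NADPH regen, 60 min RT; stop/detect 20 min; luminescence. Normalized to furafylline 57 uM = full inhibition.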

[12] = target: Cytochrome P450 3A4 (Homo sapiens) (UniProt P08684); assay: qHTS Assay for Activators of Cytochrome P450 3A4 (AID 885; active = well fitted curve in the direction sought with a large enough effect; an effect the other way counts as inactive or inconclusive; also: nearly all actives have a fitted effect of over 65% in size); conditions: recombinant CYP3A4, Luciferin-PPXE luminescence, 60 min; series mostly up to 11.4 µM
Procedure, shortened: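 Luminescent readout of luciferin formed from 25 uM Luciferin-PPXE (KM level) by 20 nM CYP3A4 in 200 mM KPO4, with 60 min NADPH-driven reaction at room temperature after 10 min compound exposure. Ketoconazole (57 uM) defined 100% inhibition.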

[13] = qHTS Assay for Identification of Small Molecule Agonists for Hypoxia Response Element Signaling Pathway (AID 914; active = well fitted activation curve with a large enough effect in the signal ratio, with a control signal flat, not every such curve was filed as active; the % refers to the signal ratio; also: potency is read from the fitted curve at half-maximal effect); conditions: ME-180 (cervical carcinoma) HRE-bla reporter, beta-lactamase ratio, CoCl2, 17 h; activation: hits give high values
Procedure, shortened: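 HRE-bla ME-180 cells, overnight plating in Opti-MEM with 0.5% dialyzed FBS; cpd titration + EC50 CoCl2, 17 h, 37 degrees Celsius; CCF4 2.5 h RT; 460/530 nm ratio; AC50.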

Glucocorticoid receptor (Homo sapiens), sequence (P04150 whole entry, looked up, the tested form may be a part): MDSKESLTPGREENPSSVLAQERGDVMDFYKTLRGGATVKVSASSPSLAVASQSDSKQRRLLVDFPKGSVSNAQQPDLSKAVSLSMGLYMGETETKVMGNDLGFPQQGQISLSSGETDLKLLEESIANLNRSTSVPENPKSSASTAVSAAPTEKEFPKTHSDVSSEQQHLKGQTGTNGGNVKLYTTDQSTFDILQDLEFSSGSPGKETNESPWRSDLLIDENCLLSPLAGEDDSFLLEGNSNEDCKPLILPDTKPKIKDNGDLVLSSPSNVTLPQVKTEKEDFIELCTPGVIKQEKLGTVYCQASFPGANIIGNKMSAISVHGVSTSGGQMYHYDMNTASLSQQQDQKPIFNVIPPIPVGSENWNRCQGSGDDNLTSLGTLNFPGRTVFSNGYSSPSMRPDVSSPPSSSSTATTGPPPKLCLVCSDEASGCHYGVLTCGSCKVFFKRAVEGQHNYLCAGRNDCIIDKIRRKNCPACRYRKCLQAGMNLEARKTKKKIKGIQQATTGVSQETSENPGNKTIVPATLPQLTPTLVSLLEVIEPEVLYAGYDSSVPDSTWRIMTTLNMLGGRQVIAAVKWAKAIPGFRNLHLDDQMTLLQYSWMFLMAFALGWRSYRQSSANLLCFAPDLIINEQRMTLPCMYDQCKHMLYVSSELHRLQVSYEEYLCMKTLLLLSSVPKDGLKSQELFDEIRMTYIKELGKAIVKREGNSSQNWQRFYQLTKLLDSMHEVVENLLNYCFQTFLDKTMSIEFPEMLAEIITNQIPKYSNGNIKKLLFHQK
Lysosomal acid glucosylceramidase (Homo sapiens), sequence (P04062 whole entry, looked up): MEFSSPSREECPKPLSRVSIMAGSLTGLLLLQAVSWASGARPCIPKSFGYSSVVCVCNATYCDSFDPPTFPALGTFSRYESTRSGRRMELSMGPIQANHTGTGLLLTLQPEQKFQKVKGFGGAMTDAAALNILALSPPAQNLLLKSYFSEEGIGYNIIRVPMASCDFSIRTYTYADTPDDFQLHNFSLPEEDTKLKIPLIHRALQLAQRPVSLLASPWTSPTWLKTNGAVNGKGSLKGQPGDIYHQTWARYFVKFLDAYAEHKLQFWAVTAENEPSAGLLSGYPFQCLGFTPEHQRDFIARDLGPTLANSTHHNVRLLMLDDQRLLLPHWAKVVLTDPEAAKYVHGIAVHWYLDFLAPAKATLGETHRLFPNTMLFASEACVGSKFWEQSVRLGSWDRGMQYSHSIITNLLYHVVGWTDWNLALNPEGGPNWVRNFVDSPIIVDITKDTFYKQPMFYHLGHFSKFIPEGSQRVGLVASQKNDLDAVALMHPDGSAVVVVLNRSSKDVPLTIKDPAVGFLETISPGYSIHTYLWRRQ
ATP-dependent 6-phosphofructokinase (Trypanosoma brucei brucei), sequence (O15648 whole entry, looked up): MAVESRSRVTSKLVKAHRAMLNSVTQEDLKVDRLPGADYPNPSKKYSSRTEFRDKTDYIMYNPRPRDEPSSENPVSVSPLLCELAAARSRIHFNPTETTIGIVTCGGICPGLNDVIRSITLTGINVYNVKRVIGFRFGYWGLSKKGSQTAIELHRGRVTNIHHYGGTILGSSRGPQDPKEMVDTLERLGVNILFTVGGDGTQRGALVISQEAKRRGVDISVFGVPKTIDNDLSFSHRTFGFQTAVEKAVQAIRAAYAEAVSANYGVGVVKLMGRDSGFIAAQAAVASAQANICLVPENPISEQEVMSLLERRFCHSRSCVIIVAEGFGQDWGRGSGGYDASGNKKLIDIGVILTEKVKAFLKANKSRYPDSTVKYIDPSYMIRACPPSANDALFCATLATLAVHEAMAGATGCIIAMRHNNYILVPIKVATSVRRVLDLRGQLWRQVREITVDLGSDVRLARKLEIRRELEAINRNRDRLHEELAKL
3',5'-cyclic-AMP phosphodiesterase 4B (Homo sapiens), sequence (Q07343 whole entry, looked up): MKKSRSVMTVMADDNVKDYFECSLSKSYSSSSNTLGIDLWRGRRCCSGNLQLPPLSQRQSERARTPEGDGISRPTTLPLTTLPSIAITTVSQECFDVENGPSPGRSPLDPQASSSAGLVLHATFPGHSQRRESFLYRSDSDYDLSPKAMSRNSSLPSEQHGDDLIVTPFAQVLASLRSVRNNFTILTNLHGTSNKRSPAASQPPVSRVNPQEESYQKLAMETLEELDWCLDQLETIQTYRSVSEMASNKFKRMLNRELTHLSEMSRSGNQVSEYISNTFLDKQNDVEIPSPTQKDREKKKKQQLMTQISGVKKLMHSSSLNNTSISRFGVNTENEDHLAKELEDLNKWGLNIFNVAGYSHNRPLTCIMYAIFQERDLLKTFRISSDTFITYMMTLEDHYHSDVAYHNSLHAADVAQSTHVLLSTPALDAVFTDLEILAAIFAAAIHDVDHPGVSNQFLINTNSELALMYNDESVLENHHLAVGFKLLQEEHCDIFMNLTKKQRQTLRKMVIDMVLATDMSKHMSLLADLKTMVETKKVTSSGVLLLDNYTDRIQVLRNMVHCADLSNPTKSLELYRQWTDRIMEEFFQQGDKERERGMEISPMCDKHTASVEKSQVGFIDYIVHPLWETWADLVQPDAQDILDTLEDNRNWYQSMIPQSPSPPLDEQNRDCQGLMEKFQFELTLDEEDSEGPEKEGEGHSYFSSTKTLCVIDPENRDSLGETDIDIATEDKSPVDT
Cytochrome P450 3A4 (Homo sapiens), sequence (P08684 whole entry, looked up): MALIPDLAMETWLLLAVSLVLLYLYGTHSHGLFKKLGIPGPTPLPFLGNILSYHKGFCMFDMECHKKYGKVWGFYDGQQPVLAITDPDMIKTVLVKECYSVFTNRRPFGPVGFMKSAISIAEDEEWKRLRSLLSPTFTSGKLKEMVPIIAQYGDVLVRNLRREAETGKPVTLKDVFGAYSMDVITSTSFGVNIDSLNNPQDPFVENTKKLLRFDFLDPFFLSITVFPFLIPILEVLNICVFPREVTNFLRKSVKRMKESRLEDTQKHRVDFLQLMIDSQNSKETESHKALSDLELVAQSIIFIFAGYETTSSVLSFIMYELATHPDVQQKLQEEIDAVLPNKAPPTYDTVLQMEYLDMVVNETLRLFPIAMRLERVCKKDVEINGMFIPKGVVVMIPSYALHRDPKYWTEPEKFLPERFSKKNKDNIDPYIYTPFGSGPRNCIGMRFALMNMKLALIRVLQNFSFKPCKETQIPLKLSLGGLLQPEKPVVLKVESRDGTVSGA
Cytochrome P450 1A2 (Homo sapiens), sequence (P05177 whole entry, looked up): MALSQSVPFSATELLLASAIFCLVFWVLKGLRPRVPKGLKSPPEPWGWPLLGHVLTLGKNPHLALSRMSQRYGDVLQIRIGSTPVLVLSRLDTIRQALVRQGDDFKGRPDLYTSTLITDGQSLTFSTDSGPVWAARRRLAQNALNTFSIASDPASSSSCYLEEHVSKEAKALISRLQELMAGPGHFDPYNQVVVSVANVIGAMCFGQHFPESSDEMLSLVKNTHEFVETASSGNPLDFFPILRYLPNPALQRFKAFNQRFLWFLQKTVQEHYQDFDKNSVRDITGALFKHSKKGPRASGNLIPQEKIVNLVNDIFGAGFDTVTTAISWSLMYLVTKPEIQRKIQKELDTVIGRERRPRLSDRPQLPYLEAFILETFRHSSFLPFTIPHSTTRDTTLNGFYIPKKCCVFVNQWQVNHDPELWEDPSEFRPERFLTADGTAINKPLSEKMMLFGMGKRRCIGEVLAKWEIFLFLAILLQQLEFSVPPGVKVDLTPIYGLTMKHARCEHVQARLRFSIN

CC(C)(C)c1ccc(CN2CCN([C@H](c3ccccc3)c3ccc(Cl)cc3)CC2)cc1
inactive: Potency [1] > 11.4 µM | activity change, negative = inhibition [2] 2.89% | activity change, negative = inhibition [3] -9.36% | activity, negative = inhibition [4] 0.758% | Potency [5] > 46 µM | Potency [6] > 9.22 µM | Potency [7] | Potency [8] | outcome [9]
active: Potency ([10]; parasite line A) 7.94 µM | Potency ([10]; parasite line B) 12.6 µM | Potency (AS120) 7.94 µM | Potency (ATS189) 8.91 µM | Potency (W2) 3.38 µM

O=C(NCc1cccs1)O[C@H]1C[C@H]2CC[C@@H]1C2
inactive: Potency [1] > 11.4 µM | activity change, negative = inhibition [2] 19.6% | activity change, negative = inhibition [3] 16.7% | activity, negative = inhibition [4] 8.46% | Potency [5] > 46 µM | Potency [6] > 9.22 µM | Potency [7]

CN1CCN(c2ncc3nc(-c4cccs4)c(=O)n(C[C@H]4CCCO4)c3n2)CC1
inactive: Potency [1] > 11.4 µM | activity change, negative = inhibition [2] 19.1% | Potency [5] > 9.22 µM | Potency [6] > 46 µM | Potency [7] | Potency [12]
active: Potency [11] 12.6 µM | Potency [13] 3.16 µM

Nc1nc(SCc2ccccn2)c2ncn(C3CCCC3)c2n1
inactive: Potency [1] > 11.4 µM | activity change, negative = inhibition [2] -14.6% | activity change, negative = inhibition [3] 9.85% | activity, negative = inhibition [4] 4.58% | Potency [5] > 46 µM | Potency [6] > 9.22 µM | Potency [7]
